Methyltransferases = Primary Screen for Target Class Profiling of Small Molecule Inhibitors of Methyltransferases | calls only at 40 µM | AID 1745853, 2022 | purified enzyme, MTase-Glo SAH luminescence; hits give low values | 25,000 compounds, 3.9% hits; call rule not given here
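Each enzyme was reacted with SAM and its substrate, with compounds tested once at 40 uM; SAH formed was read by MTase-Glo luminescence.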
Calls only; – = inactive; + = active, no number; ! = repeats disagree. The sample as a whole holds a higher share of hits than the screen did.

SMILES	Methyltransferases
Cc1cccc(N2CCN(S(=O)(=O)c3cc4c(cc3Br)n(C)c(=O)n4C)CC2)c1C	–
COC(=O)c1ncn2c1C(=O)N(Cc1ccc(OC)c(OC)c1)C(C)(C(=O)NC1CCCC1)C2 (stereo not drawn)	–
COC(=O)c1cc2n(n1)CC(C)(C(=O)NC1CCCCC1)N(c1cc(OC)cc(OC)c1)C2=O (stereo not drawn)	–
COc1cc(C(=O)OC[C@H]2O[C@@H](Oc3ccccc3/C=C/C(=O)O)[C@H](O)[C@@H](O)[C@@H]2O)cc(OC)c1OC	+
COc1ccc(N2CCN(c3nc(C(=O)NCc4cccc(C)c4)cs3)CC2)cc1	–
OCCCNc1cc(-c2ccnc(Nc3cccc(Cl)c3)n2)ccn1	+
CC(C)c1ccc(NC(=O)CSc2nnc3[nH]c(=O)c(C(C)(C)C)nn23)cc1	–
COC1=Cc2c(nc3n(c2=O)C(C)C(=O)NC3(O)C(C)C)OC=C1 (stereo not drawn)	–
COCCOc1ccc2c(c1)ncn2-c1ccc2cccc(N3CCC(N)CC3)c2n1	+
CCOC(=O)c1cc2n(n1)CC(C)(C(=O)NC1CCCC1)N(c1ccc(F)cc1C)C2=O (stereo not drawn)	–
CCOc1ccc(CN2C(=O)c3cc(-c4ccccc4)nn3CC2(C)C(=O)NCCCOC)cc1 (stereo not drawn)	–
Cc1cc(C)cc(-c2cnc3cc(Cl)c(-c4cccc(O)c4)cc3c2OCCCN)c1	+
CCOC(=O)c1cc2n(n1)CC(C)(C(=O)NCCCOC)N(c1ccc(OCC)cc1)C2=O (stereo not drawn)	–
CCC(C)NC(=O)c1ccc2c(=O)n(CC(C)C)c3nn(C)c(=O)n3c2c1 (stereo not drawn)	–
COc1ccc(-c2cc3n(n2)CC(C)(C(=O)NCc2ccccc2OC)N(c2cccc(Cl)c2C)C3=O)cc1 (stereo not drawn)	–
COc1cccc([S+](=O)([O-])N2CCC23Cc2ccccc2NC3=O)c1 (stereo not drawn)	–
COC(=O)c1cc2n(n1)CC(C)(C(=O)NC1CCCC1)N(c1ccc(Cl)cc1C)C2=O (stereo not drawn)	–
COc1ccccc1CNC(=O)C1(C)Cn2cnc(C(=O)N3CCCC3)c2C(=O)N1C1CC1 (stereo not drawn)	–
COC(=O)C1=CO[C@@H](O[C@@H]2O[C@H](CO[C@@H]3O[C@H](COC(=O)/C=C/c4cc(OC)c(O)c(OC)c4)[C@@H](O)[C@H](O)[C@H]3O)[C@@H](O)[C@H](O)[C@H]2O)[C@@H]2C(CO)=CC[C@H]12	+
CN1C(=O)c2cc(C(=O)NCCc3ccc(Cl)cc3)nn2CC1(C)C(=O)NC1CCCC1 (stereo not drawn)	–
CNC(=O)[C@H]1O[C@@H](n2cnc3c(NCc4ccc(N)cc4)ncnc32)[C@H](O)[C@@H]1O	–
CCCNc1ccc2ncc(-c3ccc4[nH]ncc4c3)n2n1	+
CN1C(=O)c2cc(C(=O)NCc3ccc4c(c3)OCO4)nn2CC1(C)C(=O)NC1CCCCCC1 (stereo not drawn)	–
CC1(C(=O)NC2CCCCCCC2)Cc2ccccc2C(=O)N1Cc1cccs1 (stereo not drawn)	–
Cc1nn(-c2ccccc2)c(C)c1/C=N/N1CCN(Cc2ccccc2)CC1	–
SMILES	Methyltransferases
CCOC(=O)c1cc2n(n1)CC(C)(C(=O)NC1CCCCC1)N(Cc1ccc(CC)cc1)C2=O (stereo not drawn)	–
O=c1c2ccccc2n2c(=O)n(Cc3cccc(Cl)c3)nc2n1Cc1ccc(F)cc1	–
Cc1ccc(NC(=O)CSc2nnc3n(CC(C)C)c(=O)c4ccc(Cl)cc4n23)c(Cl)c1	–
N#CC(=C(\N)Sc1ccccc1N)/C(C#N)=C(/N)Sc1ccccc1N	+
CCCN1C(=O)c2cc(-c3ccc(OC)cc3)nn2CC1(C)C(=O)NC1CCCCC1 (stereo not drawn)	–
CC(C)c1cc(-c2n[nH]c(=O)n2-c2ccc3c(ccn3C)c2)c(O)cc1O	+
CN(C(=O)Cn1nc2n(C)c(=O)c3ccc(C(=O)NC4CCCC4)cc3n2c1=O)c1ccccc1	–
CCOC(=O)c1cc2n(n1)CC(C)(C(=O)NC1CCCC1)N(c1ccc(OC)cc1)C2=O (stereo not drawn)	–
CC(=O)N(C)C1(c2ccccc2)CCN(CCC[C@]2(c3ccc(Cl)c(Cl)c3)CCCN(C(=O)c3ccccc3)C2)CC1	+
CC1(C(=O)NC2CCCCCCC2)Cn2c(ccc2-c2ccco2)C(=O)N1CCCc1ccccc1 (stereo not drawn)	–
O=C(NC1CCCC1)c1ccc2c(=O)n(Cc3ccccc3)c3nn(Cc4ccccc4F)c(=O)n3c2c1	–
COc1ccc(N2C(=O)CSc3c(c4ccccc4n3C)C2C(=O)NCc2ccc(F)cc2)cc1OC (stereo not drawn)	–
O=C(c1ccc(OC(F)F)c(C#Cc2ccccn2)c1)N1Cc2cccnc2C1	–
COc1ccc(CCN2C(=O)c3cc4ccccc4n3CC2(C)C(=O)NCCC(C)C)cc1OC (stereo not drawn)	–
CN1C(=O)c2cc(C(=O)NCCN3CCOCC3)nn2CC1(C)C(=O)NC1CCCCCC1 (stereo not drawn)	–
COc1ccccc1CNC(=O)C1(C)Cn2c(cc3ccccc32)C(=O)N1CCCc1ccccc1 (stereo not drawn)	–
CCN1C(=O)c2cc(C(=O)NCCN3CCCCC3)nn2CC1(C)C(=O)NC1CCCC1 (stereo not drawn)	–
CC1CCN(S(=O)(=O)c2ccc3c(ccn3CC(=O)NC3CCCC3)c2)CC1	–
CC(N)(Cc1ccc(O)c(O)c1)C(=O)O (stereo not drawn)	+
Cc1ccc(Nc2ccn3c(=O)n(CC(=O)Nc4ccc(C)c(F)c4)nc3n2)cc1	–
O=C(c1ccccc1)N1CCCC2(CC(c3ccccc3)=NO2)C1 (stereo not drawn)	–
Cc1ccccc1NC(=O)Cn1nc2n(CCC(C)C)c(=O)c3ccc(C(=O)NCC(C)C)cc3n2c1=O	–
COc1ccc2cc3n(c2c1)CC(C)(C(=O)NC1CCCC1)N(c1ccc(C)cc1)C3=O (stereo not drawn)	–
CN(C)CCCNc1nc(CN2CCN(C(c3ccc(Cl)cc3)c3ccc(Cl)cc3)CC2)nc2ccccc12	+
CCCn1c(=O)c2ccc(C(=O)NC(C)C)cc2n2c(SCC(=O)Nc3cccc(Cl)c3)nnc12	–
SMILES	Methyltransferases
COc1ccc(N2CCN(C(=O)c3cccc(Nc4nc5ccccc5n5nnnc45)c3)CC2)cc1	–
Cc1cc(S(=O)(=O)NCCN2CCOCC2)ccc1Cl	–
CCCCN1C(=O)c2cc(C(=O)Nc3cc(F)ccc3F)nn2CC1(C)C(=O)NC1CCCC1 (stereo not drawn)	–
Oc1ccc2ccccc2c1SSc1c(O)ccc2ccccc12	+
CC1CC(=O)C2=C(O1)OC1(C)CCC3C(C)(C)C4OC4C(=O)C3(C)C1C2 (stereo not drawn)	+
CC(=O)Nc1c2n(c3ccc(F)cc13)CC(C)(C(=O)NC1CCCCCC1)N(CCC(C)C)C2=O (stereo not drawn)	–
COc1cccc(S(=O)(=O)N2CC3CN(C)CC(C2)O3)c1	–
CC1(C(=O)NC2CCCCC2)Cn2c(cc3ccccc32)C(=O)N1CCN1CCOCC1 (stereo not drawn)	–
CN(C)C(=O)Nc1cccc(-c2ccc(N(C)C)cc2)c1	–
Cn1cc(CN2CCN(c3ccc(C#N)cn3)CC2)c(-c2ccccc2)n1	–
CN(C)CCC=C1c2ccccc2CCc2ccccc21	+
COc1ccc(-c2cc3n(n2)CC(C)(C(=O)NCc2ccccc2OC)N(c2cc(Cl)ccc2C)C3=O)cc1 (stereo not drawn)	–
CCC(C)C(=O)OC[C@H]1O[C@H](O[C@H]2O[C@H](CO)[C@@H](O)[C@H](O)[C@H]2O)[C@H](O)[C@@H](O)[C@@H]1O (stereo partly drawn)	–
CC1(C(=O)NC2CCCC2)Cn2cnc(C(=O)Nc3cccc(Cl)c3)c2C(=O)N1C1CC1 (stereo not drawn)	–
COC(=O)c1ccc(COc2cc3oc(=O)cc(-c4ccccc4)c3cc2Cl)cc1	–
Cc1[nH]c2ccccc2c1CCNC(=O)c1ccccc1F	–

Screening data as filed in PubChem BioAssay.
